Bioassay records: PubChem BioAssay, several laboratories
NALP1 inh: inhibitors of NALP1 inflammasome in yeast | inhibition, % at 10 µM | S. cerevisiae NALP1/ASC/caspase-1 growth, X-gal OD620, 72 h | AID 2071 | 280,000 compounds, 0.61% hits; in the data active means inhibition mostly above about 24%, no sharp cut-off; inactive means mostly below about 32%
tim23-1 inh: growth inhibitors of tim23-1 mutant yeast | S. cerevisiae tim23-1 growth, BacTiter-Glo luminescence, 24 h | inhibition, % at 20 µM | 330,000 compounds, 1.3% hits | AID 463212;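 active means growth inhibition of the mutant yeast at or above 50%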;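 further: temperature-sensitive mutant grown at 25 °C; plate controls were DMSO-treated mutant yeast for no effect and medium wells lacking yeast for full effect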
TIM10 inh: TIM10 yeast growth inhibition | S. cerevisiae TIM10 strain growth, BacTiter-Glo luminescence, 24 h | inhibition, % at 10 µM | 330,000 compounds, 1.4% hits;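 active means inhibition of 40% or more at the single tested concentration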;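 further: wild-type TIM10 isogenic control strain grown at permissive 25 °C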
NALP3 yeast inh: NALP3 inhibition in yeast; Yeast reconstituted NLRP3/ASC/caspase-1, beta-gal luminescence, 24 h; 330,000 compounds, 0.39% hits; AID 2825; inhibition, % at 10 µM;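 active means inhibition of 50% or more; inactive means inhibition below 50%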;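 further: plate controls were induced DMSO wells for no effect and uninduced yeast grown without galactose for full effect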
tim10-1 inh: growth inhibitors of tim10-1 mutant yeast. S. cerevisiae tim10-1 ts strain growth, BacTiter-Glo, 24 h. inhibition, % at 20 µM. 330,000 compounds, 2.2% hits. AID 463190;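 active means inhibition of at least 40%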;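 further: mutant grown at 25 °C; 0% = DMSO wells with yeast and 100% = wells holding no yeast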
PfHsp90 yeast 2: reduces growth (ATP signal) of yeast expressing P. falciparum Hsp90; S. cerevisiae expressing PfHsp90, BacTiter-Glo ATP, 48 h; yeast lacking PDR1 and PDR3 efflux regulators; inhibition, % at 9.4 µM; 310,000 compounds, 0.32% hits; AID 504621;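 active means every replicate shows inhibition above about 80%, whatever the replicate mean, limit read from the data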;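 further: 0% = DMSO neutral controls and 100% = 20 µM radicicol positive controls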
tim10-1 confirm: confirmation of tim10-1 mutant yeast growth inhibitors | 7,400 compounds, 56% hits | inhibition, % at 20 µM | shares compounds with tim10-1 inh | AID 463213 | S. cerevisiae tim10-1 ts strain growth, BacTiter-Glo, 24 h;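 active means inhibition of yeast growth at or above a set limit in either of two repeat tests at 20 µM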;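 further: tim10-1 mutant grown at permissive 25 °C to find synthetic lethal compounds; 0% = DMSO yeast wells and 100% = medium wells without yeast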
* = called active by the depositor; x = no result given. The list is not random: actives were taken first. Their share in the collection is about 4.2%.

SMILES	NALP1 inh	tim23-1 inh	TIM10 inh	NALP3 yeast inh	tim10-1 inh	PfHsp90 yeast 2	tim10-1 confirm
CCOC(=O)c1c(C)oc2ccc(NS(=O)(=O)c3cccs3)cc12	4	37	29	-1	42*	-32	21
CC(C)N(Cc1ccccc1)C(=S)NC1CCCCC1	6	18	16	-3	51*	-5	26
Cc1ccc(C(=O)Nc2ccc(S(=O)(=O)N3CCOCC3)cc2)cc1C	17	35	29	20	41*	2	15
O=C(c1ccc(CS(=O)Cc2ccc(Cl)cc2)o1)N1CCN(c2cccc(Cl)c2)CC1 (stereo not given)	-28	10	17	21	40*	-20	0
Cc1nn(Cc2ccc(Cl)cc2Cl)c(C)c1NC(=O)c1nn(C)cc1Cl	2	37	23	2	44*	-4	38*
Cc1n[nH]c(C)c1S(=O)(=O)N1CCCC(C(=O)O)C1 (stereo not given)	x	-5	-2	20	-15	10	x
CC(=O)c1cccc(NC(=O)c2cc(Cl)sc2Cl)c1	18	25	23	-9	42*	-32	20
CCOC(=O)C1=C(C)N=C2c3ccccc3C(=O)C2C1c1ccc(Cl)cc1 (stereo not given)	-5	18	9	4	13	37	x
COc1ccc(-c2nc(N3CCCCCC3)sc2C(=O)c2ccccc2)cc1	19	28	21	24	28	30	x
CCOc1ccc(OCC(=O)OCC(=O)NNC(=O)c2ccc([N+](=O)[O-])cc2)cc1	x	-16	-15	23	-12	4	x
O=C1C(=O)N(CCCN2CCOCC2)C(c2ccc(Cl)cc2)/C1=C(\O)c1ccc2c(c1)OCCO2 (stereo not given)	2	0	-11	4	5	-3	x
COc1ccc(/C(N)=N/OC(=O)c2cccs2)cc1OC	12	23	25	3	66*	24	53*
O=Cc1ccc2ccc3cccnc3c2n1	11	30	9	3	42*	6	8
O=C(O)CCC(=O)Nc1ccc2c(c1)Cc1cc(NC(=O)CCC(=O)O)ccc1-2	17	6	-6	-10	5	-35	x
COC(CNC(=O)c1cnn2c(C)c(Cc3ccccc3)c(C)nc12)OC	-2	26	-2	8	40*	10	24
Fc1cccc(NC(=S)NCCc2ccccc2)c1	6	37	23	1	37	-24	x
O=C(CC1C[C@H](C(=O)N2CCOCC2)[C@@]2(CCC3CCCC3)c3[nH]c4ccccc4c3CCN2C1=O)NCCCn1ccnc1 (stereo not given in full)	x	9	-4	8	1	5	x
CCOC(=O)C1C(C(=O)OC)=C(c2ccc(OC)cc2)c2ccc(OC)cc2N1S(=O)(=O)C(F)(F)F (stereo not given)	x	39	4	x	20	10	x
O=C(Nc1ccc(Br)cc1)C1CCN(c2cnccn2)CC1	12	5	-8	8	18	11	x
O=C1Nc2ccc(Br)cc2/C1=N\N=C\C1=C(N2CCOCC2)C(=C/c2ccccc2)/CC1	x	x	x	x	x	22	x
CCOC(=O)C1=C(CSc2nc(-c3ccncc3)ccc2C#N)OC(N)=C(C#N)C1c1ccc(OC)cc1 (stereo not given)	12	48	21	12	45*	15	23
Cc1cccc(NC(=S)N/C(=N/S(=O)(=O)c2ccccc2)c2ccccc2)c1	6	20	26	17	42*	3	14
Cc1cc(C)nc(N(C#N)Cc2ccccc2)n1	28	-7	-23	-5	9	-16	x
O=C(CN1CCN(CC(=O)Nc2cccc(F)c2)CC1)NCC1(N2CCOCC2)CCCCC1	x	-11	9	1	-11	9	x
S=c1[nH]nc(COc2ccccc2)n1/N=C/c1cccs1	x	43	33	18	42*	15	13
SMILES	NALP1 inh	tim23-1 inh	TIM10 inh	NALP3 yeast inh	tim10-1 inh	PfHsp90 yeast 2	tim10-1 confirm
Cc1ccc(/C=C/C(=O)c2ccc(O)cc2)cc1	-3	37	-8	24	0	6	x
Cc1nn(-c2ccccc2)c(N2CCCC2)c1/C=N/NC(=S)Nc1ccccc1C(F)(F)F	4	22	24	22	41*	-30	24
CC(=O)Nc1cccc(Oc2ncnc3scc(-c4ccc(C)cc4)c23)c1	17	9	20	-1	42*	-24	29*
COC(=O)c1c(N2C(=O)[C@H]3[C@@H](C2=O)[C@]2(C(=O)Nc4ccccc42)N2CCC[C@@H]32)sc(C)c1C	6	9	4	3	9	x	x
O=C(NC(=S)NC(CO)Cc1ccccc1)c1ccc(F)cc1 (stereo not given)	13	36	9	11	30	1	x
CCOc1ccc(NC(=O)CSCc2cnn(-c3ccccc3)c2-n2cccc2)cc1	0	29	14	8	44*	-6	30*
Cc1ccc2cc(CN(CC3CCCO3)C(=S)Nc3ccccc3)c(=O)[nH]c2c1 (stereo not given)	-4	41	15	9	44*	8	16
Cc1ccc(C(C)C)c(OCC(=O)Nc2sc3c(c2C#N)CC(C)(C)NC3(C)C)c1	27	37	31	32	11	-29	x
COc1ccc(OC)c(Cc2nnc(CCC(=O)NCc3ccc(C)s3)o2)c1	5	5	10	0	23	9	x
NC(=S)Cc1nc(-c2ccccc2)cs1	11	42	39	1	51*	-4	44*
O=C(Oc1ccc(C(=S)N2CCCCC2)cc1)c1ccccc1F	11	38	24	3	56*	-9	28
COC(=O)C[C@H]1c2ccccc2S(=O)(=O)N1c1cccc(OC)c1	x	9	-8	-1	-9	-7	x
COc1cc(/C=N/N2C(=O)c3ccccc3NC2(C)c2cccc([N+](=O)[O-])c2)cc(Br)c1O (stereo not given)	-15	30	31	13	44*	4	21
Cc1cc(C)c(-c2c(O)c3cccc4c3n(c2=O)CCC4)c(C)c1	7	47	15	21	47*	-11	26
COc1cccc(/C=N/n2c(C)nc3ccccc32)c1OC	16	48	39	22	44*	3	31
S=C(Nc1ccc2nsnc2c1)N1CCCC1	11	15	26	8	41*	-22	14
O=C(COc1ccc(Br)cc1)N1CCN(c2ncccn2)CC1	x	14	8	30	0	-26	x
Cc1cc2nc(/C(C#N)=C\c3ccc(-c4ccccc4C(=O)O)o3)[nH]c2cc1C	2	30	10	-1	46*	-12	39*
Cc1ccn2cc(-c3cccc(S(=O)(=O)N4CCCCC4)c3)nc2c1	25	38	25	-53	48*	-7	20
O=C1c2ccccc2C(=O)C1c1ccccn1	3	-4	-19	13	-25	26	x
O=C(NCCc1ccccc1)c1c(O)c2ccccc2[nH]c1=O	3	31	3	23	-43	-6	x
